High-throughput results (PubChem)
SW480 rereplic: A quantitative high throughput screen for small molecules that induce DNA re-replication in SW480 colon adenocarcinoma cells; Potency, µM (highest dose often 46.1 µM), for the others: at the top dose re-replication activation, actives largely listed as activators; SW480 DNA re-replication, Hoechst DNA content imaging, 48 h; 340,000 compounds, 1.8% hits; AID 624297, 2012; further: potency means the concentration at half of the fitted maximal effect; % of control where 0% means no effect; nearly all actives have a fitted effect of over 55% in size
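SW480 cells exposed to compounds for 48 hr at 37 C, 5% CO2, then Hoechst-stained 40 min. Nuclear DNA content imaged by fluorescence scanning (405 nm excitation, 500-530 nm emission); re-replication scored as increased high-intensity nuclei.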
BCR signal inh: qHTS Assay to Find Inhibitors of Chronic Active B-Cell Receptor Signaling; 340,000 compounds, 0.05% hits; Potency, µM (series often up to 46.1 µM), inactives show at the top dose activity change, negative = inhibition, hits mostly inhibitors; ABC-DLBCL IkBa-CBG/CBR reporter, luminescence ratio, 4 h; active means well fitted inhibition curve with a large enough effect in the signal ratio, with a control signal flat, not every such curve was filed as active; inconclusive means small, poorly fitted or top-dose-only effect, or effect the other way, or a change in a side signal; the % refers to the signal ratio;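 further: potency means the concentration at half of the fitted maximal effect; plate controls were basal doxycycline-induced cells for no effect and cells given 10 µM MG132 for full effect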
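Concentration-response series (up to 46 uM) were applied to TMD8 dual-reporter cells for 4 h at 37C with doxycycline. Green/red ratio, after filter-overlap correction, defined %Activity; red signal alone was normalised to basal cells and zero luminescence.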
Giardia kill: Small Molecules that selectively kill Giardia lamblia: qHTS; Giardia lamblia trophozoite viability; activity change, % at 7.66 µM, hits read low; 340,000 compounds, 0.15% hits; in the data active means activity change below about -80%; inconclusive means between about -30% and that limit;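 further: parasites exposed to compound for two days anaerobically before the ATP read; on the % scale 0 is the no-effect control and ±100 the full control effect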
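Viability, read as ATP luminescence: trophozoites at 100 cells/well, compound added, 48 hrs anaerobic at 37 deg C, then 15-30 min room-temperature development before reading.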
RORg inh: qHTS for inhibitors of ROR gamma transcriptional activity; AID 2551, 2010; 310,000 compounds, 5.4% hits; Drosophila S2 Gal4-RORgamma UAS-luciferase reporter, 20 h; Nuclear receptor ROR-gamma (Mus musculus), P51450; Potency, µM (top dose mostly 53.6 µM), for inactives: at the highest dose activity change, negative = inhibition, hits mostly inhibitors; further: potency means the concentration at half of the fitted maximal effect; on the % scale 0 is the no-effect control and ±100 the full control effect; nearly all actives have a fitted effect of over 60% in size
Target sequence (P51450 whole entry, looked up, the tested form may be a part): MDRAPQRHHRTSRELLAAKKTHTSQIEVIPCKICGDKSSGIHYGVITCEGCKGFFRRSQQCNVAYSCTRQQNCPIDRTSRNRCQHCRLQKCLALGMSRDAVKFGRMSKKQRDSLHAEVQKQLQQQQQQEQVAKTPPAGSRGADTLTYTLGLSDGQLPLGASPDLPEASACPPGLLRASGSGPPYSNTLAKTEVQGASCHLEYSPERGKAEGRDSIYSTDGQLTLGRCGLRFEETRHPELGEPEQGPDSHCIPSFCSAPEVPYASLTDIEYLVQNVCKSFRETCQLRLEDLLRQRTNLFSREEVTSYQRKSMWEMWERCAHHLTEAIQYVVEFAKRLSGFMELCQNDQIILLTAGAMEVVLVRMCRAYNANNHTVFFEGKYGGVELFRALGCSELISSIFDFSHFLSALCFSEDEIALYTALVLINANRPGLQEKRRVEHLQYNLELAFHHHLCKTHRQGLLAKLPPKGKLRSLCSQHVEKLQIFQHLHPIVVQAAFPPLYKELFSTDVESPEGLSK
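Stable Schneider cell line, Gal4 DNA-binding domain fused to ROR gamma, UAS-luciferase. Cmpd 1 hr RT → CuSO4 700 uM final → 20 hr RT → luciferase reagent 10 min → luminescence.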
MCF10A rereplic: A quantitative high throughput screen for small molecules that induce DNA re-replication in MCF 10a normal breast cells | MCF 10A DNA re-replication, Hoechst nuclear intensity, 48 h | Potency, µM (series often up to 46.1 µM), inactives show at the highest dose activity, positive = re-replication, actives largely listed as activators | 350,000 compounds, 2.9% hits; further: potency means the concentration at half of the fitted maximal effect; % of control where 0% means no effect; nearly all actives have a fitted effect of over 50% in size
Gal4-VP16 FLuc: VP16 counterscreen qHTS for inhibitors of ROR gamma transcriptional activity | 310,000 compounds, 3.5% hits | Drosophila S2 Gal4-VP16 UAS-luciferase, luminescence, 20 h | AID 2546, 2010 | Potency, µM (series often up to 53.6 µM), for inactives: at the top dose activity, negative = inhibition, hits mostly inhibitors;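 further: Gal4-VP16 expression switched on by copper sulfate through the metallothionein promoter; potency means the concentration at half of the fitted maximal effect; on the % scale 0 is the no-effect control and ±100 the full control effect; nearly all actives have a fitted effect of over 50% in size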
Starred values were filed as active, the others as inactive; ? = inconclusive; . = no result given; ! = not confirmed by another sample; [ ] = dose if it differs, or a comment. Only some compounds are listed: those with a hit (about 8.3% of all), similar ones and a draw of the others. Unless noted, the call rests on the fitted dose curve; in most records, active means well fitted curve in the direction sought with a large enough effect; inconclusive means small, poorly fitted or top-dose-only effect, or another doubt; inactive means no such curve, though single readings can be large; an effect the other way counts as inactive or inconclusive.

SMILES	SW480 rereplic	BCR signal inh	Giardia kill	RORg inh	MCF10A rereplic	Gal4-VP16 FLuc
O=C(CSc1c(F)c(F)cc(F)c1F)Nc1ccc(C2SCCS2)cc1	21%	9%	-17	3%	?	-8%
O=C(Nc1nc2ccccc2[nH]1)c1cccc(Br)c1	19%	?	-18	2.2µM*	6%	5µM*
O=C(CNc1ccccc1)N/N=C/c1ccc([N+](=O)[O-])o1	13%	?	-105*	1%	4%	?
CCC(=O)N1CCc2cc(S(=O)(=O)Nc3ccc4c(c3)OCCO4)ccc21	-7%	?	2	?	-3%	?
Cc1ccc(-c2nn3c(C)nnc3c3ccccc23)cc1S(=O)(=O)NC(C)(C)CO	0%	0%	10	-44%	11µM*	6%
O=C(COc1ccccc1)Nc1nnc(-c2ccco2)o1	1%	?	-9	16µM*	-1%	?
Cc1cccc(N=C2CSC(=O)N2)c1	-1%	-9%	5	20%	-1%	3%
CCOc1ccc2nc(N3C(=O)CNC3=S)sc2c1	?	?	?	1µM*	?	2.8µM*
Cc1cc2ncn(/N=C/c3ccc(-c4ccccc4)o3)c2cc1C	6%	10%	2	11µM*	?	20µM*
COc1cc(C(=O)Nc2ccc3c(c2)Cc2ccccc2-3)cc(OC)c1OC	-2%	-2%	1	-7%	8.2µM*	-21%
CCN1CCN(c2nnc(-c3ccccc3)c3ccccc23)CC1	-8%	-1%	21	-20%	-4%	0%
COc1ccc(C(=O)c2ccc(N(C)C)cc2)c(OC)c1	4.5µM*	?	-4	-14%	2.2µM*	-3%
COC(=O)[C@@]1(Cc2ccccc2)[C@H]2C(=O)N(C)C(=O)[C@H]2[C@H]2CN=C(SCc3ccccc3)N21	9%[9.22 µM]	-7%	-10	.	-6%	.
CCN1CCN(Cc2ccc(NC(=O)c3ccc(C)c(NC(=O)c4cncc(-c5cccs5)c4)c3)cc2C(F)(F)F)CC1	?	.	11	.	5.2µM*	.
CCOC(=O)N1C(=O)[C@](CC)(c2ccccc2)N1C(=O)OCC	?	0%	2	24%	16µM*	5%
CNc1nnc(-c2ccc(N(C)C)cc2)s1	-3%	?	?	?	0%	8.9µM*
O=C(C1CC1)N1CCc2cc(Br)c(S(=O)(=O)N3CCCCCC3)cc21	15%	.	-12	.	?	.
CCCCC(CC)C(=O)Nc1cc(C(=O)NCCC)ccc1N1CCC2(CC1)CC(c1ccccc1)=NO2 (centres undefined)	-9%	-1%	13	15%	-1%	1%
CCOC(=O)OCC1OC(C#Cc2ccc(F)cc2F)C=CC1OC(=O)OCC (centres undefined)	.	.	.	5%[10 µM]	.	16%[10 µM]
O=C(N/N=C/c1ccc(O)c2ncccc12)c1cccc(Br)c1	?	-16%	3	16µM*	18µM*	?
CC(C)C(c1nnnn1C(C)(C)C)N1CCOCC1 (centres undefined)	0%	0%	-5	2%	0%	4%
Cn1cnc([N+](=O)[O-])c1Sc1nc(N)nc2c1ncn2C1OC(CO)C(O)C1O (centres undefined)	5.8µM*	.	-10	.	2.1µM*	.
Cc1nc(-c2ccccc2)cn(O)c1=O	2%	-1%	8	6.3µM*	2%	-72%
Cc1ccsc1/C=N/NC(=O)CSCc1ccc(Cl)cc1	-8%	-8%	-21	11µM*	3%	10µM*
Cc1cc(C(=O)N/N=C/c2ccco2)c2ccccc2n1	?	0%	-19	-3%	?	-11%
SMILES	SW480 rereplic	BCR signal inh	Giardia kill	RORg inh	MCF10A rereplic	Gal4-VP16 FLuc
CCCCC[C@H](O)/C=C/[C@@H]1[C@@H](C/C=C\CCCC(=O)O)[C@H](O)C[C@H]1O	.	.	.	-17%	.	-10%
CCOC(=O)C1(NC(=O)C2(NC(=O)CN3C(=O)c4ccccc4C3=O)CCCC2)CCCC1	3%	.	13	.	-3%	.
Cc1cc(-n2nnc3ccccc32)nc2ccccc12	4%	0%	20	-6%	6%	-2%
Cc1cc(-n2c(SCC(=O)NCc3cccs3)nc3n[nH]c(C)c3c2=N)ccc1Cl	5%	1%	8	41%	?	-9%
Cc1csc2ncnc(N3CCN(C(=O)Nc4ccc(OC(F)(F)F)cc4)CC3)c12	5%	-11%	6	-54%	17%	?
COc1cccc2nc(-c3cccs3)nc(NN3C(=O)C=C(C)C3=O)c12	.	.	.	6.3µM*	.	5µM*
CCc1nnc(NC(=O)CSc2nc3cc4c(cc3cc2CC)OCCO4)s1	-4%	-20%	7	?	?	?
CCCS(=O)(=O)c1nc(S(=O)(=O)c2ccc(C)cc2)c(N2CCc3ccccc3C2)s1	3%	?	-9	8.9µM*	-5%	?
C=C1CC[C@H](O)C/C1=C/C=C1\CCC[C@]2(C)[C@@H]([C@H](C)CCCC(C)(C)O)CC[C@@H]12	9%	.	.	?	11µM*	11µM*!
O=c1c2ccccc2[nH]c(=S)n1CCN1CCc2ccccc2C1	-2%	?	-27	11µM*	?	?
CC1=C(C(=O)NCc2ccc(Cl)cc2)C2(CCCCC2)OC1=O	.	8%	.	.	.	.
Cc1csc(NC(=O)c2ccc(Cl)cc2[N+](=O)[O-])n1	49%	4%	-25	?	-1%	-2%
CCOC(=O)N/N=C/c1cc(C)n(-c2ccccc2)c1C	-89%	0%	-11	-2%	-11%	22%
CC(=O)Oc1ccc(-c2csnn2)cc1	0%	-14%	-14	2%	9%	-6%
CN(C(=S)NC1CCCCC1)C1(c2ccccc2Cl)CCCCC1=O (centres undefined)	16%	?	-19	13µM*	-9%	?
CCOC(=O)c1c(C)[nH]c(C(=O)OCC(O)=C(C#N)c2nc3ccccc3[nH]2)c1C	?	.	-9	.	13µM*	.
